In PubChem BioAssay (NCI):
Compounds without any hit were thinned out: in the full panel of roughly 83,000, 20% have a hit.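 Cells were grown in 96-well plates and exposed to the test compound at a single concentration for 48 hours; results are reported as percent growth, with values below 10 considered active.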 Unmarked numbers belong to inactive results. The source made the active and inactive calls.

Tested on: LOX IMVI melanoma
Experiment: NCI-60 one-dose screen, 48 h (100 = growth as untreated, 0 = no growth, -100 = all killed)
Settings: 10 µM unless noted
Method: Growth inhibition of the LOX IMVI human tumor cell line is measured as a screen for anti-cancer activity. Cells are grown in 96 well plates and exposed to the test compound for 48 hours. Compounds are tested at a single concentration, which is 10^-5 M for most compounds. The reported endpoint is percent growth (GI% or GIPRCNT), where numbers from 0 - 100% represent growth inhibition, and numbers from -100% - 0 represent cell death. For example, a value of 40 represents 60% growth inhibition. A value of 0 means no net growth occurred over the course of the experiment. A value of -40 indicates 40% of cells at the beginning of the experiment died by the end of the experiment. A value of -100 means all cells are dead at the end of the experiment.
NCI-60 Human Tumor Cell Lines Screen was performed using the standard one-dose NCI protocol, which is described in more detail at https://dtp.cancer.gov/discovery_development/nci-60/default.htm.
Compounds with GIPRCNT values below 10 were considered active. Activity score was based on GIPRCNT using the following formula: […]
Score is 0 for GIPRCNT values of 100 or above, 50 for GIPRCNT values of 0, and 100 for GIPRCNT values of -100.

| SMILES | growth |
| --- | --- |
| CN1CCN(c2ccc(/C=N/Nc3nc4ccccc4c(=O)n3-c3ccccc3)cc2)CC1 | 122% |
| NS(=O)(=O)c1ccc(Nc2nc(N/N=C/CCc3ccccc3)nc(Nc3ccccc3)n2)cc1 | 95.4% |
| CCOC(=O)c1c(Nc2ccccc2)nn2c(-c3cccs3)ccnc12 | 73.7% |
| CCn1c(SCC(=O)Nc2cccc(C(=O)/C=C/c3ccccc3Cl)c2)nc2ccccc2c1=O | 27.6% |
| Cc1ccc2c(c1)Oc1nc(N)c(C#N)c(N)c1C2Sc1ccc(F)cc1 (stereo not given) | -93.1% (active) |
| COc1ccc(/C(N)=N/C(N)=N/c2nc3ccccc3s2)cc1 | 22.8% |
| CCn1c(SCC(=O)Nc2cccc(C(=O)/C=C/c3ccc(C)cc3)c2)nc2ccccc2c1=O | 37.6% |
| C=C(C)[C@@H]1CC[C@]2(COC)CC[C@]3(C)[C@H](CC[C@@H]4[C@@]5(C)CCCNC(C)(C)[C@@H]5CC[C@]43C)[C@@H]12 | -90.8% (active) |
| O=C1CCCC2=C1C(c1c[nH]c3ccc(Br)cc13)Cc1cc(Br)ccc1N2 (stereo not given) | 14.1% |
| NS(=O)(=O)c1ccc(-n2cc(CN3CCCCC3)nn2)cc1 | 101% |
| CC1(COc2ccc3ncc(C#Cc4cncc(C(=O)Nc5cccc(C(F)(F)F)c5)c4)n3n2)COC1 | 65.6% |
| Cc1c(Cl)cccc1S(=O)(=O)Nc1ccc2c(c1)C(=O)N(C1CCC(=O)NC1=O)C2=O (stereo not given) | 122% |
| Nc1ccccc1NC(=O)c1ccc(NC(=O)C/C=C/c2cccnc2)cc1 | 20.3% |
| C=C(C=O)[C@@H]1CC[C@]2(COC(C)=O)CC[C@]3(C)C(CC[C@@H]4[C@@]5(C)CC[C@H](OC(C)=O)C(C)(C)[C@@H]5CC[C@]43C)[C@@H]12 (stereo not given in full) | -83.6% (active) |
| COc1cc(C2N=C(NNc3ccccc3)NC(C)=C2C(C)=O)ccc1O (stereo not given) | 66.3% |
| O=C(CSc1nnc(-c2ccc(Cl)cc2)n1-c1ccccc1)Nc1cccc(Cl)c1 | 7.5% (active) |
| CCNC(=O)N1CCc2cc(OC)c(OCCc3ccc(OC)cc3)cc2C1c1ccc(OC)cc1C (stereo not given) | 4% (active) |
| N/C(=N\C(N)=N\c1nc2ccccc2s1)c1ccc(C(F)(F)F)cc1 | 18.3% |
| Cc1nc2ncc(-c3ccc4ncnc(NCc5ccccc5)c4c3)cc2[nH]1 | 41.3% |
| COc1ccccc1C(=O)Nc1cccc2c1C(=O)C(=O)C=C2 | 63.1% |

| SMILES | growth |
| --- | --- |
| CCOC(=O)c1c(Nc2ccccc2)nn2c(-c3ccccc3)ccnc12 | 83% |
| CCN1CCN(C(=O)[C@]23CCC(C)(C)C[C@H]2C2=CC[C@@H]4[C@@]5(C)Cc6c([nH]c7ccccc67)C(C)(C)[C@@H]5CC[C@@]4(C)[C@]2(C)CC3)CC1 | 76% |
| CS(=O)(=O)Nc1cc(-c2ccc3ncc(C#N)c(NCc4ccccc4)c3c2)cnc1Cl | -32.6% (active) |
| Nc1nc(-c2cccc([N+](=O)[O-])c2)c(N=Nc2ccc(Br)cc2)s1 | -84% (active) |
| FC(F)(F)c1cc(Nc2cccc(Oc3ccc(NC4=NCCN4)nc3)c2)ccc1Cl | -94.8% (active) |
| CC1=NC2=NN3C(=NN2C(c2ccccc2)=C1)N=NC(c1ccc(Br)cc1)=C3c1ccc(Br)cc1 | 100% |
| CCCCCCCn1cc2c(N[C@H](C)c3ccccc3)ncnc2n1 | 99.2% |
| COc1ccc(C2c3sc4c(C)cccc4c3Oc3nc(CC(=O)Nc4ccccc4)[nH]c(=O)c32)cc1 (stereo not given) | 48.5% |
| CCNC(=O)N1CCc2cc(OC)c(OCCc3ccc(OC)nc3)cc2C1c1ccc(OC)cc1C (stereo not given) | 7.09% (active) |
| CS(=O)(=O)c1ccc(-c2nn(-c3ccccc3)cc2/C=N/NC(=O)c2nc(N)n[nH]2)cc1 | 84.7% |
| C[C@@H]1C[C@H]2C(=O)O[C@@H](C)C(NC(=O)[C@H](Cc3cc(F)cc(F)c3)NC(=O)Nc3ccc(C4CC4)cc3F)C(=O)N3CCC[C@H]3C(=O)N3CCCC[C@H]3C(=O)N[C@@H](CO)C(=O)N2C1 (stereo not given in full) | 30.4% |
| COc1ccccc1-n1cc(C#N)c(N)c1C(=O)c1ccc(Br)cc1 | 66.2% |
| Cc1ccc(N2C(=O)/C(=C/C=C/c3ccco3)SC2=S)cc1 | 96.2% |
| COc1ccc(-c2nc3ccc(-c4nnc(SCC(=O)Nc5ccc(C(=O)/C=C/c6ccc(Cl)cc6)cc5)o4)cc3[nH]2)cc1 | -29.9% (active) |
| N#Cc1c(-c2cccs2)cc(-c2cnccn2)nc1SCC(=O)Nc1ccc(Br)cc1 | 53.3% |
| COc1cc(/C=C2\C(=O)Nc3cc(Cl)ccc32)ccc1OCc1ccc(F)cc1 | 93.5% |
| Fc1ccc(-c2cc3nc(C(Cl)Cl)nc(-c4ccc(F)cc4)n3n2)cc1 | 55.7% |
| CC/C(=C/c1cc(OC)ccc1O)c1ccc2cc(OC)ccc2[o+]1 | 60% |
| Cn1ccnc1C(=O)/C=C/c1ccc(CNC(=O)c2ccc(Cl)cc2)cc1 | -89.2% (active) |
| CN1CCN(c2nc(-c3csc(-c4ccccc4)n3)cc3ccccc23)CC1 | -80.7% (active) |
